Data on 46 molecules can be found in PubChem BioAssay AID2685 (National Center for Advancing Translational Sciences (NCATS), 2010).

SMILES strings stand for the structures. The campaign covered roughly 320,000 compounds. About 2,100 (0.66%) were called active. Another 53% or so got no clear call; they are omitted. Calls follow the shape of the dose curve; as a rule, active = well fitted inhibition curve with a large enough effect in the signal ratio, with a control signal flat (not every such curve was filed as active); inconclusive = small, poorly fitted or top-dose-only effect, or effect the other way, or a change in a side signal; inactive = flat fitted curve, though single readings scatter; the % refers to the signal ratio. What follows is part of a selection rich in actives, with near analogues and random picks from the rest.
Potency is read from the fitted curve at half-maximal effect.

A short description of this experiment: qHTS Assay for Lipid Storage Modulators in Drosophila S3 Cells.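 As to cell number change: cells counted by Cell Tracker Red CMTPX staining in the red channel.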 As to lipid storage change, negative = inhibition: % is scaled to controls: 0 for no effect and ±100 for the full control effect. The settings on record: BODIPY lipid droplet fluorescence, 18-24 h, cells fed with added oleic acid; cell number change: measured here: cell count max response; series mostly up to 46.1 µM; lipid storage change, negative = inhibition: at the top concentration. In outline:
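Drosophila S3 cells got compounds at several concentrations plus oleic acid (400 uM solution). Laser-scanning cytometry with 488 nm excitation read lipid droplets at 500-530 nm and cells at 575-640 nm. Percent activity was relative to 20 uM Triacsin C.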
For `CC(=O)Nc1nc2cc([N+](=O)[O-])ccc2s1`, the “lipid storage change, negative = inhibition” value was 5.34% (inactive) and the cell number change was -7.82%. On to `CCOC(=O)/C(=N/Nc1ccc(OC)cc1)N1CCCc2ccccc21`, for which the “lipid storage change, negative = inhibition” value was 12% (inactive) and the cell number change was -4.8%.

With `COc1cc(S(=O)(=O)N2CCOCC2)ccc1NC(=O)COC(=O)c1ccccn1`, the “lipid storage change, negative = inhibition” value was -3.84% (inactive) and the cell number change was 9.96%. Take `CC(C)c1ccc2[nH]c3nc(SCC(=O)NC4CC4)nnc3c2c1`: the Potency is 0.651 µM (active) and the cell number change was 8.7%. In the case of `O=C(O)c1ccc(N=Nc2c(O)[nH]c3ccc(Br)cc23)cc1`, the “lipid storage change, negative = inhibition” value was -23.1% (inactive) and the cell number change worked out at 13.1%. As to `CCOC(=O)C1(Cc2ccc(Cl)cc2)CCN(C(=O)c2cc(C)nc(C)n2)CC1`, the “lipid storage change, negative = inhibition” value was 0.881% (inactive) and the cell number change came out at -4.86%. As for `COc1ccc(OC)c(S(=O)(=O)N2CCC(C(=O)N3CCN(Cc4ccccc4)CC3)CC2)c1`, the Potency was 8.2 µM (active) and the cell number change is -36.9%.

`COc1ccc(CCNC(=O)C2CC3Cn4c(nc5ccccc54)C3N2C)cc1` (configuration not stated): the “lipid storage change, negative = inhibition” value was 6.16% (inactive) and the cell number change is -10.7%. With `O=C(Nc1cccc(NC(=O)c2ccccc2Cl)c1)c1ccc([N+](=O)[O-])o1`, the “lipid storage change, negative = inhibition” value was -9.13% (inactive). Consider `Cc1ccccc1OC(=O)CCC(=O)OCCCC(F)(F)C(F)(F)F`, for which the Potency was 29.1 µM (active) and the cell number change was 10.2%. For `COc1ccc(N2CCN(C(=O)CSc3nnc4c5cc(C)ccc5n(C)c4n3)CC2)cc1`, the “lipid storage change, negative = inhibition” value is -3.64% (inactive) and the cell number change was found to be 15.5%. In the case of `O=C(/C=C/c1cccc([N+](=O)[O-])c1)N1CCOCC1`, the molecule was called inactive. Consider `C/C(=C/Cc1c(O)cc2oc(C)cc(=O)c2c1O)COC1OC(CO)C(O)C(O)C1O` (configuration not stated), for which the “lipid storage change, negative = inhibition” value is -5.08% (inactive) and the cell number change was determined as 6.97%. Consider `Cc1cnc(C(=O)OCc2c(C)cc(C(C)(C)C)cc2C)cn1`, for which the “lipid storage change, negative = inhibition” value is -22.9% (inactive) and the cell number change is 3.78%. With `O=C(CSc1nc2ccccc2s1)N1c2ccccc2Sc2ccccc21`, the “lipid storage change, negative = inhibition” value is -19.3% (inactive) and the cell number change stood at -7.47%. On the same counts, the results for `CCOC(=O)N1CCN(C(=O)C(C)N(c2ccccc2)S(C)(=O)=O)CC1` (configuration not stated) are 14.9% (inactive) and 2.57%.

For `Cc1ccc(NC2CCCN(C(=O)c3ccoc3)C2)cc1C` (configuration not stated), the “lipid storage change, negative = inhibition” value is -3.71% (inactive) and the cell number change turned out to be -11.9%.

Take `Cc1cc(C)c(Cc2c(C)nc3c(C(=O)NCc4ccco4)cnn3c2C)c(C)c1`: the Potency is 6.51 µM (active). Turning to `O=[N+]([O-])c1ccc(N2CCCCC2)cc1`, the “lipid storage change, negative = inhibition” value was 15% (inactive) and the cell number change came out at 7.1%. As to `O=C(Cn1cnc2ccccc2c1=O)NCCC(=O)Nc1ccc(F)cc1`, the molecule was called inactive and the cell number change was 20.1%. In the case of `Cc1cc(N=Nc2c(O)c3ccccc3[nH]c2=O)ccc1N=Nc1ccc(C(=O)N(C)C)cc1`, the Potency is 20.6 µM (active) and the cell number change is -11.6%. On to `C=CCn1c(CCNC(=O)c2cccs2)nnc1SCC(=O)c1cccc([N+](=O)[O-])c1`, for which the outcome was inactive and the cell number change came out at 21.8%. For `CC(=O)Nc1cccc(/C(C)=N/NC(=O)c2ccc(NS(=O)(=O)c3cccs3)cc2)c1`, the outcome was inactive and the cell number change amounted to 10.3%.

In the case of `COc1ccc(C(=O)NNC(=S)NC(=O)c2ccco2)cc1`, the “lipid storage change, negative = inhibition” value is -27% (inactive) and the cell number change is 1.44%. In the case of `CCN1C(=O)[C@@H]2C(C(=O)c3cnccn3)=NN[C@@H]2C1=O`, the “lipid storage change, negative = inhibition” value was 1.67% (inactive) and the cell number change is 10.4%. Turning to `COC(=O)c1ccccc1NC(=O)C1=CC(c2cccs2)=NS(=O)(=O)N1C`, the “lipid storage change, negative = inhibition” value was 14.1% (inactive) and the cell number change was determined as 5.19%. On the same counts, the results for `O=C(COC(=O)c1ccc(Cl)c(S(=O)(=O)N2CCCCC2)c1)NCC1CCCO1` (configuration not stated) are 7.99% (inactive) and 18.1%.

For the molecule `CC(=O)c1ccc(S(=O)(=O)N2CCN(C(=O)c3ccccc3Cc3ccccc3)CC2)cc1`, the “lipid storage change, negative = inhibition” value is 18% (inactive). For `O=C(O)CSc1nnnn1C1CCCCC1`, the outcome was inactive and the cell number change stood at 12.8%. Take `O=C(NC(NC(=S)Nc1ccc(Cl)cc1Cl)C(Cl)(Cl)Cl)c1cccc([N+](=O)[O-])c1` (configuration not stated): the result was inactive and the cell number change was 12.3%.

Turning to `CCOC(=O)c1ccc(NC(=S)N2CCCC(C)C2)cc1` (configuration not stated), the “lipid storage change, negative = inhibition” value is -12.9% (inactive) and the cell number change worked out at 4.19%. For the molecule `Cc1ccc(CSCC(=O)N(C)CC(=O)Nc2ccc(C)cc2)cc1`, the “lipid storage change, negative = inhibition” value is 0.736% (inactive) and the cell number change came to 15.6%.

For `COCC(=O)Nc1ccc(S(=O)(=O)Nc2cc(C)nc(C)n2)cc1`, the Potency is 32.6 µM (active) and the cell number change was -33.4%.

Take `COc1ccc(C2CC(c3cccs3)=NN2C(=O)CCC(=O)O)cc1` (configuration not stated): the molecule was classed as inactive and the cell number change was -0.88%. Regarding `O=C1C2C3C=CC(C3)C2C(=O)N1c1cccc2ccccc12` (configuration not stated), the outcome was inactive.

As to `CCCCn1c(SCC(=O)NCc2ccco2)nnc1-c1ccco1`, the result was inactive and the cell number change came out at -17%.

Turning to `CCOC(=O)C1CCN(C(=O)CCNC(=O)Cn2ccc3ccccc3c2=O)CC1`, the “lipid storage change, negative = inhibition” value was 5.32% (inactive) and the cell number change was 0.532%.

With `COc1ccc(C(=O)N2CCc3cc(OC)c(OC)cc3C2)cc1OC`, the “lipid storage change, negative = inhibition” value was 2.92% (inactive) and the cell number change is -23.8%.

Consider `CCCNC(=O)CN(C)S(=O)(=O)c1ccc(F)cc1`, for which the “lipid storage change, negative = inhibition” value is -19.4% (inactive) and the cell number change is -1.04%. For the molecule `CCOc1ccc(C(C)=O)cc1CN1C(=O)NC2(CCCCC2C)C1=O` (configuration not stated), the “lipid storage change, negative = inhibition” value was 17.5% (inactive) and the cell number change was -2.29%. `CS(=O)(=O)c1ccc(C(=O)NCc2ccccc2F)cc1`: the molecule was classed as inactive and the cell number change is 16.1%. In the case of `CN(c1ccc(C(=O)N2CCCCCC2)cc1)S(=O)(=O)c1ccccc1`, the Potency was 5.17 µM (active) and the cell number change was found to be -9.4%. Consider `CCOc1ccc(NC(=O)C2C(c3ccccc3)C2(Cl)Cl)cc1` (configuration not stated), for which the Potency is 16.4 µM (active) and the cell number change came to -15.7%. In the case of `COc1cc(F)c(C2=CC(=O)C[C@H](c3ccc(F)cc3)C2)cc1F`, the Potency was 0.731 µM (active) and the cell number change was -1.88%. Turning to `COc1c(Br)cc(Br)cc1C(=O)O`, the Potency was 20.6 µM (active) and the cell number change is -14.5%. On to `O=C(O)c1cc(-c2ccc(Cl)c(Cl)c2)n(-c2ccc(F)cc2)n1`, for which the “lipid storage change, negative = inhibition” value was 1.09% (inactive) and the cell number change was 20.6%.
